Test results: PubChem BioAssay (NCATS)
The source made the active and inactive calls. The call rests on the fitted dose curve; in most records, active means well fitted curve in the direction sought with a large enough effect; inconclusive means small, poorly fitted or top-dose-only effect, or another doubt; inactive means no such curve, though single readings can be large or run the other way.

target: Galactokinase (Homo sapiens) (UniProt P51570); assay: qHTS Validation Assay for Inhibitors of Human Galactokinase (GALK) (AID 493189); details: purified human GALK enzyme activity, qHTS 7-point titration; series mostly up to 57.5 µM
Sequence (P51570 whole entry, looked up): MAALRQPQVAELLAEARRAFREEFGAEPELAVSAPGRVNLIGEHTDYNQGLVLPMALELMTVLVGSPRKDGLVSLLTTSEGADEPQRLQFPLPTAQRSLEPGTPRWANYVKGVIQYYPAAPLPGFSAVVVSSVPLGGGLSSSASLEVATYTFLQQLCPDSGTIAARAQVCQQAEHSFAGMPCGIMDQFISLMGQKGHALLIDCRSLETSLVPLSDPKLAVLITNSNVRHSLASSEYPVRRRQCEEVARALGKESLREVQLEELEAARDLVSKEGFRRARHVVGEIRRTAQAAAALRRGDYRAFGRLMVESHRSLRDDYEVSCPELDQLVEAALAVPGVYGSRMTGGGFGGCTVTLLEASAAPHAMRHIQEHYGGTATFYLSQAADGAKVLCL
From the text: NIH Molecular Libraries Probe Production Centers Network [MLPCN]
NIH Chemical Genomics Center [NCGC]
Assay Submitter (PI): Kent Lai (University of Utah School of Medicine, 50 N Mario Capecchi Drive, Salt Lake City, UT 84132)
Inherited deficiency of galactose-1-phosphate uridyltransferase (GALT) can result in a potentially lethal disorder called Classic Galactosemia (OMIM 230400). Several lines of evidence indicate that an elevated level of galactose-1-phosphate (gal-1-p), the product of galactokinase (GALK), is a major, if not sole, pathogenic mechanism in patients with classic galactosemia. Therefore, finding inhibitors of GALK is a potential novel therapy for this inherent metabolic disease and is the long term goal of this project.
GALK (provided by the assay submitter) was assayed using ATP and D-(+)-Galactose (Sigma-Aldrich cat# G0750) as substrates. Promega Kinase-Glo Plus (cat# V3774) technology was used to detect the residual ATP following kinetic reaction. Briefly, the Kinase-Glo Plus contains Ultra-Glo [2] luciferase and D-luciferin which generates a bioluminescence signal from the remaining ATP.
NCGC Assay Protocol Summary:
Three uL/well of ATP-buffer solution (35 uM ATP, 20mM HEPES pH8.0, 5 mM MgCl2, 60 mM NaCl, 1 mM DTT, 0.01% BSA final concentration) was dispensed into 1536-well, assay plates (Greiner, solid white medium-binding plates) with Aurora Discovery BioRAPTR Flying Reagent Dispenser (FRD; Beckton-Dickenson). Compound solution (23 nL) was transferred to the assay plate using the Kalypsys 1536-pin tool. One uL/well GALK-galactose solution (5 nM GALK, 100 uM galactose, 20 mM HEPES pH8.0, 5 mM MgCl2, 60 mM NaCl, 1 mM DTT, 0.01% BSA final concentration) was then added using the FRD yielding a total kinase reaction volume of 4 uL/ well. After 1 hour of room temperature incubation, 4 uL Kinase-Glo Plus reagent was added for a final assay volume of 8 uL/ well. Luminescence was detected with the ViewLux plate reader (Perkin Elmer, Waltham, MA) after 10 min incubation using a 1 sec exposure time and 2x binning.

Structure (SMILES)	outcome
COc1cc(CC(C)N)c(OC)cc1I (stereo not given)	inactive
C[C@]12Cc3cn4c(nc3C=C1CCC1C2CC[C@@]2(C)[C@H]1CC[C@@]2(O)C#N)nc1ccccc14 (stereo not given in full)	inactive
NC(=O)c1ccc(OCC(O)CN2CC=C(c3ccc(F)cc3)CC2)cc1 (stereo not given)	inactive
CCS(=O)(=O)Nc1cccc(C(=C2CCCCC2)c2cnc[nH]2)c1	inactive
Cc1c2ccncc2c(C)c2c1[nH]c1ccccc12	inactive
CCCN1CC[C@@H]2c3cc(O)ccc3CC[C@@H]21	inactive
C[N+]1(C)CCN(c2ccccc2)CC1	inactive
CCCN(CCC)[C@H]1CCc2c(F)ccc(O)c2C1	inactive
O=C1CC[C@@]2(O)C3Cc4ccc(O)c5c4C2(CCN3CC2CC2)[C@H]1O5 (stereo not given in full)	inactive
CCOC(=O)c1ncn2c1[C@@H]1CCCN1C(=O)c1cc(OC)ccc1-2	inactive
Ic1ccccc1CNC1C2CCN(CC2)C1C(c1ccccc1)c1ccccc1 (stereo not given)	inactive
CN(C(=O)Cc1ccc(Cl)c(Cl)c1)C(CN1CCCC1)c1cccc(OCC(=O)O)c1 (stereo not given)	inactive
CN1C2CCC1CC(OC(c1ccccc1)c1ccccc1N)C2 (stereo not given)	inactive
CC(C)(C)c1cc(C=C(C#N)C#N)cc(C(C)(C)C)c1O	inactive
CCN(CCCl)Cc1ccccc1Br	inactive
CP(=O)(O)C1=CCNCC1	inactive
C[N+](C)(C)CCOC(=O)CBr	inactive
OCc1cnc[nH]1	inactive
O=C(O)c1cc[c]([Hg][Cl])cc1	inactive
NC(C(=O)O)c1cc(=O)[nH]o1 (stereo not given)	inactive

Structure (SMILES)	outcome
CC1OC1P(=O)(O)O (stereo not given)	inactive
NC(=O)c1cc(N2CC2)c([N+](=O)[O-])cc1[N+](=O)[O-]	inactive
CNc1ccc2oc(C[C@H]3O[C@@]4(CC[C@H]3C)O[C@H]([C@H](C)C(=O)c3ccc[nH]3)[C@H](C)C[C@H]4C)nc2c1C(=O)O	inactive
c1ccc2c(N3CCNCC3)cccc2c1	inactive
CCCN1CCCC2Cc3[nH]ncc3CC21 (stereo not given)	inactive
NC(CCCCCP(=O)(O)O)C(=O)O (stereo not given)	inactive
CC(N)c1cccc(Cl)c1Cl (stereo not given)	inactive
Cc1o[nH]c(=O)c1CC(N)C(=O)O (stereo not given)	inactive
CNC(=O)OCC[N+](C)(C)C	inactive
C[N+]1(C)CCOC(O)(c2ccc(-c3ccc(C4(O)C[N+](C)(C)CCO4)cc3)cc2)C1 (stereo not given)	inactive
CC1(C(=O)O)C2CCC(O2)C1(C)C(=O)O (stereo not given)	inactive
CC(N)[C@H](O)c1ccc(O)c(O)c1 (stereo not given in full)	inactive
C=CCN1C[C@@H](C)N([C@H](c2ccc(C(=O)N(CC)CC)cc2)c2cccc(OC)c2)C[C@@H]1C	inactive
NC(Cc1cc(O)c(O)cc1O)C(=O)O (stereo not given)	inactive
COc1ccc(OC)c(C(O)C(C)N)c1 (stereo not given)	inactive
COc1ccc2c(c1)C13CCCCC1C(C2)N(C)CC3 (stereo not given)	inactive
C=CCN1CC[C@]23c4c5ccc(O)c4O[C@H]2/C(=N/NC(=O)c2ccccc2)CC[C@@]3(O)[C@H]1C5	inactive
c1ccc2cc(CC3=NCCN3)ccc2c1	inactive
C[C@H](N)CN1CCc2ccc(Br)cc21	inactive
CC(Cc1ccc(OCC(=O)O)cc1)NCC(O)c1cccc(Cl)c1 (stereo not given)	inactive
